# Where a chain is given by its changes, count along the chain named.
# Tests used:
# Test in all cases: PBM; 200 nM protein, PBS
# Conditions in all cases: dsDNA, one strand shown
# HOXC9 [1] = target: HOXC9 (Homo sapiens, UniProt P31274 178-260, K195R)
# HOXA2 [2] = target: HOXA2 (Homo sapiens, UniProt O43364 129-215, R185T)
# HOXC9 [3] = target: HOXC9 (Homo sapiens, UniProt P31274 178-260)
# HOXC9 [4] = target: HOXC9 (Homo sapiens, UniProt P31274 178-260, R193K)
# HOXA2 [5] = target: HOXA2 (Homo sapiens, UniProt O43364 129-215, R185K)
# PROP1 [6] = target: PROP1 (Homo sapiens, UniProt O75360 56-141)
# PROP1 [7] = target: PROP1 (Homo sapiens, UniProt O75360 56-141, R99H)
# HOXC9 [8] = target: HOXC9 (Homo sapiens, UniProt P31274 178-260, R222W)
# PROP1 [9] = target: PROP1 (Homo sapiens, UniProt O75360 56-141, F88S)
# HOXA2 [10] = target: HOXA2 (Homo sapiens, UniProt O43364 129-215, Y150S)
# HOXA2 [11] = target: HOXA2 (Homo sapiens, UniProt O43364 129-215)
# ALX3 = ALX3 (Homo sapiens, UniProt O95076 139-225)
# VENTX [12] = target: T1, VENTX (Homo sapiens, UniProt O95231 78-163)
# T1 sequence: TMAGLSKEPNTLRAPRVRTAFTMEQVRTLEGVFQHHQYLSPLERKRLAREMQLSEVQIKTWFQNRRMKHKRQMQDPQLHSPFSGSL
# HOXA7 [13] = target: HOXA7 (Homo sapiens, UniProt P31268 116-202)
# HOXC10 [14] = target: HOXC10 (Homo sapiens, UniProt Q9NYD6 254-340)
# HOXC10 [15] = target: HOXC10 (Homo sapiens, UniProt Q9NYD6 254-340, K271E)
# HOXA7 [16] = target: HOXA7 (Homo sapiens, UniProt P31268 116-202, W177C)
# ALX4 = ALX4 (Homo sapiens, UniProt Q9H161 200-286)
# HOXB6 [17] = target: HOXB6 (Homo sapiens, UniProt P17509 132-218, K202E)
# HOXB6 [18] = target: HOXB6 (Homo sapiens, UniProt P17509 132-218)
# VENTX [19] = target: T2, VENTX (Homo sapiens, UniProt O95231 78-163, Y115F)
# T2 sequence: T1 sequence with Y38F
# SIX6 = target: T3, SIX6 (Homo sapiens, UniProt O95475 114-200, L143V)
# T3 sequence: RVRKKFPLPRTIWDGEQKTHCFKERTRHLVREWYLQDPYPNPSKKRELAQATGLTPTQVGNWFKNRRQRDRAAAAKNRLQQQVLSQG
# NKX3-2 [20] = target: NKX3-2 (Homo sapiens, UniProt P78367 192-278, P234S)
# NKX3-2 [21] = target: NKX3-2 (Homo sapiens, UniProt P78367 192-278)
# Chain of NKX3-2 (Homo sapiens, UniProt P78367 192-278) (P78367 192-278): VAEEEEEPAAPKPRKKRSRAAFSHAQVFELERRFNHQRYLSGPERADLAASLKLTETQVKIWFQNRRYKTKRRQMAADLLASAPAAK
# Chain of HOXC9 (Homo sapiens, UniProt P31274 178-260, K195R) (P31274 178-260 K195R): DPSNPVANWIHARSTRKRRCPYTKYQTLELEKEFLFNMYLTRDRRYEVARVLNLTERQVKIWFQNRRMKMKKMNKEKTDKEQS
# Chain of HOXC10 (Homo sapiens, UniProt Q9NYD6 254-340, K271E) (Q9NYD6 254-340 K271E): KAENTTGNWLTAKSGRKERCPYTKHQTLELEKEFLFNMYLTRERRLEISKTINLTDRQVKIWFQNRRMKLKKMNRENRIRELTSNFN
# Chain of HOXC9 (Homo sapiens, UniProt P31274 178-260, R222W) (P31274 178-260 R222W): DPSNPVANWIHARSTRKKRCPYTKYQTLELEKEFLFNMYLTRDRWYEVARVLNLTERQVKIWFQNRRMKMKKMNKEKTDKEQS
# Chain of HOXC9 (Homo sapiens, UniProt P31274 178-260) (P31274 178-260): as the sequence (P31274 178-260 R222W) above, with W45R counted along it
# Chain of HOXC10 (Homo sapiens, UniProt Q9NYD6 254-340) (Q9NYD6 254-340): as the sequence (Q9NYD6 254-340 K271E) above, with E18K counted along it
# Chain of HOXA7 (Homo sapiens, UniProt P31268 116-202, W177C) (P31268 116-202 W177C): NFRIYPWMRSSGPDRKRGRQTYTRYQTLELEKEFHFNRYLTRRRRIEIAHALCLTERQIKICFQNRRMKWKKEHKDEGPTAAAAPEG
# Chain of HOXA7 (Homo sapiens, UniProt P31268 116-202) (P31268 116-202): as the sequence (P31268 116-202 W177C) above, with C62W counted along it
# Chain of HOXC9 (Homo sapiens, UniProt P31274 178-260, R193K) (P31274 178-260 R193K): as the sequence (P31274 178-260 R222W) above, with R16K, W45R counted along it
# Chain of HOXA2 (Homo sapiens, UniProt O43364 129-215, R185K) (O43364 129-215 R185K): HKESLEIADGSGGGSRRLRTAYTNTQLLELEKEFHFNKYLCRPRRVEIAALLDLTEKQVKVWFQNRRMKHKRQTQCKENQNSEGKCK
# Chain of HOXA2 (Homo sapiens, UniProt O43364 129-215, Y150S) (O43364 129-215 Y150S): as the sequence (O43364 129-215 R185K) above, with Y22S, K57R counted along it
# Chain of HOXA2 (Homo sapiens, UniProt O43364 129-215) (O43364 129-215): as the sequence (O43364 129-215 R185K) above, with K57R counted along it
# Chain of HOXA2 (Homo sapiens, UniProt O43364 129-215, R185T) (O43364 129-215 R185T): as the sequence (O43364 129-215 R185K) above, with K57T counted along it
# Chain of PROP1 (Homo sapiens, UniProt O75360 56-141) (O75360 56-141): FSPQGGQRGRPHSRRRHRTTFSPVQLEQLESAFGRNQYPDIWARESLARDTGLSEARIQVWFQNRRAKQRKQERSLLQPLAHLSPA
# Chain of HOXB6 (Homo sapiens, UniProt P17509 132-218, K202E) (P17509 132-218 K202E): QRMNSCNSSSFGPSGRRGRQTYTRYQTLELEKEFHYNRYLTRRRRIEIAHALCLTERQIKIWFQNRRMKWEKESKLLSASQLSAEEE
# Chain of ALX3 (O95076 139-225): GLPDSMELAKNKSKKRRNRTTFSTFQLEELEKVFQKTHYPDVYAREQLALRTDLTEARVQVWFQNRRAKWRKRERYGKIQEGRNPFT
# Chain of PROP1 (Homo sapiens, UniProt O75360 56-141, R99H) (O75360 56-141 R99H): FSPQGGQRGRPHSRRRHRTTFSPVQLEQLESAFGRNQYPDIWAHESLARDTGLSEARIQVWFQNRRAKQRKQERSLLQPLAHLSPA
# Chain of NKX3-2 (Homo sapiens, UniProt P78367 192-278, P234S) (P78367 192-278 P234S): as the sequence (P78367 192-278) above, with P43S counted along it
# Chain of HOXB6 (Homo sapiens, UniProt P17509 132-218) (P17509 132-218): as the sequence (P17509 132-218 K202E) above, with E71K counted along it
# Chain of PROP1 (Homo sapiens, UniProt O75360 56-141, F88S) (O75360 56-141 F88S): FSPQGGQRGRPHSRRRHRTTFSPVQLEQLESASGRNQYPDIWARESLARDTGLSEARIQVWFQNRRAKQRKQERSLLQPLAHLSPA
# Chain of ALX4 (Q9H161 200-286): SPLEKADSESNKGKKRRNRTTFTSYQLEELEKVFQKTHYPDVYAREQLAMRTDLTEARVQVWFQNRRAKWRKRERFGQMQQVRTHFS
sequence,measurement,setting,value
CGGAGCCC,binding signal,HOXC9 [1],"9.46 upbm affinity estimate (log intensity, higher = more binding, comparable within an allelic series)"
same,binding signal,HOXA2 [2],"7.2 upbm affinity estimate (log intensity, higher = more binding, comparable within an allelic series)"
same,binding signal,HOXC9 [3],"9.37 upbm affinity estimate (log intensity, higher = more binding, comparable within an allelic series)"
same,binding signal,HOXC9 [4],"9.44 upbm affinity estimate (log intensity, higher = more binding, comparable within an allelic series)"
same,binding signal,HOXA2 [5],"10.2 upbm affinity estimate (log intensity, higher = more binding, comparable within an allelic series)"
same,binding signal,PROP1 [6],"6.65 upbm affinity estimate (log intensity, higher = more binding, comparable within an allelic series)"
same,binding signal,PROP1 [7],"6.77 upbm affinity estimate (log intensity, higher = more binding, comparable within an allelic series)"
same,binding signal,HOXC9 [8],"9.51 upbm affinity estimate (log intensity, higher = more binding, comparable within an allelic series)"
same,binding signal,PROP1 [9],"6.36 upbm affinity estimate (log intensity, higher = more binding, comparable within an allelic series)"
same,binding signal,HOXA2 [10],"10.1 upbm affinity estimate (log intensity, higher = more binding, comparable within an allelic series)"
same,binding signal,HOXA2 [11],"7.02 upbm affinity estimate (log intensity, higher = more binding, comparable within an allelic series)"
TTATACAA,binding signal,ALX3,"9.71 upbm affinity estimate (log intensity, higher = more binding, comparable within an allelic series)"
TATGAATA,binding signal,VENTX [12],"10.3 upbm affinity estimate (log intensity, higher = more binding, comparable within an allelic series)"
AGCCGACC,binding signal,HOXC9 [1],"9.56 upbm affinity estimate (log intensity, higher = more binding, comparable within an allelic series)"
same,binding signal,HOXC9 [3],"9.71 upbm affinity estimate (log intensity, higher = more binding, comparable within an allelic series)"
same,binding signal,HOXC9 [4],"9.61 upbm affinity estimate (log intensity, higher = more binding, comparable within an allelic series)"
same,binding signal,HOXC9 [8],"9.74 upbm affinity estimate (log intensity, higher = more binding, comparable within an allelic series)"
CCTGCACC,binding signal,HOXC9 [1],"9.28 upbm affinity estimate (log intensity, higher = more binding, comparable within an allelic series)"
same,binding signal,HOXC9 [3],"9.29 upbm affinity estimate (log intensity, higher = more binding, comparable within an allelic series)"
same,binding signal,HOXC9 [4],"9.3 upbm affinity estimate (log intensity, higher = more binding, comparable within an allelic series)"
same,binding signal,HOXC9 [8],"9.7 upbm affinity estimate (log intensity, higher = more binding, comparable within an allelic series)"
AATGGGGA,binding signal,VENTX [12],"10.3 upbm affinity estimate (log intensity, higher = more binding, comparable within an allelic series)"
ACTAAGCG,binding signal,VENTX [12],"10.2 upbm affinity estimate (log intensity, higher = more binding, comparable within an allelic series)"
CAGGTCCC,binding signal,HOXA7 [13],"8.47 upbm affinity estimate (log intensity, higher = more binding, comparable within an allelic series)"
same,binding signal,HOXC10 [14],"10 upbm affinity estimate (log intensity, higher = more binding, comparable within an allelic series)"
same,binding signal,HOXC10 [15],"10.1 upbm affinity estimate (log intensity, higher = more binding, comparable within an allelic series)"
same,binding signal,HOXA7 [16],"8.4 upbm affinity estimate (log intensity, higher = more binding, comparable within an allelic series)"
CCCCAGGG,binding signal,HOXC9 [1],"9.62 upbm affinity estimate (log intensity, higher = more binding, comparable within an allelic series)"
same,binding signal,HOXC9 [3],"9.8 upbm affinity estimate (log intensity, higher = more binding, comparable within an allelic series)"
same,binding signal,HOXC9 [4],"9.59 upbm affinity estimate (log intensity, higher = more binding, comparable within an allelic series)"
same,binding signal,HOXC9 [8],"9.62 upbm affinity estimate (log intensity, higher = more binding, comparable within an allelic series)"
CTAACGCA,binding signal,VENTX [12],"9.98 upbm affinity estimate (log intensity, higher = more binding, comparable within an allelic series)"
same,binding signal,ALX4,"9.64 upbm affinity estimate (log intensity, higher = more binding, comparable within an allelic series)"
GAGTCCGC,binding signal,HOXA7 [13],"8.56 upbm affinity estimate (log intensity, higher = more binding, comparable within an allelic series)"
same,binding signal,HOXC10 [14],"10.1 upbm affinity estimate (log intensity, higher = more binding, comparable within an allelic series)"
same,binding signal,HOXB6 [17],"9.05 upbm affinity estimate (log intensity, higher = more binding, comparable within an allelic series)"
same,binding signal,HOXC10 [15],"10.1 upbm affinity estimate (log intensity, higher = more binding, comparable within an allelic series)"
same,binding signal,HOXA7 [16],"8.39 upbm affinity estimate (log intensity, higher = more binding, comparable within an allelic series)"
same,binding signal,HOXB6 [18],"8.98 upbm affinity estimate (log intensity, higher = more binding, comparable within an allelic series)"
ATTTAGTC,binding signal,VENTX [12],"10.2 upbm affinity estimate (log intensity, higher = more binding, comparable within an allelic series)"
ATTTAGAC,binding signal,HOXA7 [13],"9.49 upbm affinity estimate (log intensity, higher = more binding, comparable within an allelic series)"
ACCGATCT,binding signal,VENTX [12],"9.79 upbm affinity estimate (log intensity, higher = more binding, comparable within an allelic series)"
AATTGGAC,binding signal,VENTX [12],"10.1 upbm affinity estimate (log intensity, higher = more binding, comparable within an allelic series)"
same,binding signal,VENTX [19],"9.62 upbm affinity estimate (log intensity, higher = more binding, comparable within an allelic series)"
CATCATCA,binding signal,VENTX [12],"10.4 upbm affinity estimate (log intensity, higher = more binding, comparable within an allelic series)"
CCTAGACG,binding signal,HOXC9 [1],"9.79 upbm affinity estimate (log intensity, higher = more binding, comparable within an allelic series)"
same,binding signal,HOXC9 [3],"9.86 upbm affinity estimate (log intensity, higher = more binding, comparable within an allelic series)"
same,binding signal,HOXC9 [4],"9.81 upbm affinity estimate (log intensity, higher = more binding, comparable within an allelic series)"
same,binding signal,HOXC9 [8],"9.82 upbm affinity estimate (log intensity, higher = more binding, comparable within an allelic series)"
TTATGCAA,binding signal,VENTX [12],"9.95 upbm affinity estimate (log intensity, higher = more binding, comparable within an allelic series)"
GGATATAA,binding signal,SIX6,"10.5 upbm affinity estimate (log intensity, higher = more binding, comparable within an allelic series)"
CCGGTACC,binding signal,HOXC9 [1],"9.7 upbm affinity estimate (log intensity, higher = more binding, comparable within an allelic series)"
same,binding signal,HOXC9 [3],"9.7 upbm affinity estimate (log intensity, higher = more binding, comparable within an allelic series)"
same,binding signal,HOXC9 [4],"9.72 upbm affinity estimate (log intensity, higher = more binding, comparable within an allelic series)"
same,binding signal,HOXC9 [8],"9.71 upbm affinity estimate (log intensity, higher = more binding, comparable within an allelic series)"
same,binding signal,NKX3-2 [20],"10.5 upbm affinity estimate (log intensity, higher = more binding, comparable within an allelic series)"
same,binding signal,NKX3-2 [21],"10.6 upbm affinity estimate (log intensity, higher = more binding, comparable within an allelic series)"
GATTGAGC,binding signal,VENTX [12],"9.7 upbm affinity estimate (log intensity, higher = more binding, comparable within an allelic series)"
CCAGCCCG,binding signal,HOXC9 [1],"9.66 upbm affinity estimate (log intensity, higher = more binding, comparable within an allelic series)"
same,binding signal,HOXC9 [3],"9.72 upbm affinity estimate (log intensity, higher = more binding, comparable within an allelic series)"
same,binding signal,HOXC9 [4],"9.7 upbm affinity estimate (log intensity, higher = more binding, comparable within an allelic series)"
same,binding signal,HOXC9 [8],"9.67 upbm affinity estimate (log intensity, higher = more binding, comparable within an allelic series)"
CATTTACG,binding signal,VENTX [12],"10.4 upbm affinity estimate (log intensity, higher = more binding, comparable within an allelic series)"
ACCGCTTA,binding signal,VENTX [12],"10.8 upbm affinity estimate (log intensity, higher = more binding, comparable within an allelic series)"
CACCGGTC,binding signal,HOXA7 [13],"8.56 upbm affinity estimate (log intensity, higher = more binding, comparable within an allelic series)"
same,binding signal,HOXC10 [14],"10 upbm affinity estimate (log intensity, higher = more binding, comparable within an allelic series)"
same,binding signal,HOXA2 [2],"7.38 upbm affinity estimate (log intensity, higher = more binding, comparable within an allelic series)"
same,binding signal,HOXA2 [5],"10.4 upbm affinity estimate (log intensity, higher = more binding, comparable within an allelic series)"
same,binding signal,HOXC10 [15],"9.92 upbm affinity estimate (log intensity, higher = more binding, comparable within an allelic series)"
same,binding signal,HOXA2 [10],"10.3 upbm affinity estimate (log intensity, higher = more binding, comparable within an allelic series)"
same,binding signal,HOXA7 [16],"8.34 upbm affinity estimate (log intensity, higher = more binding, comparable within an allelic series)"
same,binding signal,HOXA2 [11],"7.28 upbm affinity estimate (log intensity, higher = more binding, comparable within an allelic series)"
AATAACCG,binding signal,VENTX [12],"10.1 upbm affinity estimate (log intensity, higher = more binding, comparable within an allelic series)"
AGGGACCC,binding signal,HOXC9 [1],"9.58 upbm affinity estimate (log intensity, higher = more binding, comparable within an allelic series)"
same,binding signal,HOXC9 [3],"9.44 upbm affinity estimate (log intensity, higher = more binding, comparable within an allelic series)"
same,binding signal,HOXC9 [4],"9.63 upbm affinity estimate (log intensity, higher = more binding, comparable within an allelic series)"
same,binding signal,HOXC9 [8],"9.54 upbm affinity estimate (log intensity, higher = more binding, comparable within an allelic series)"

# — publication PMC11006913
